Among the test systems are NCI-H23 lung; NCI-H226 lung; NCI-H322M lung; HOP-62 NSCLC; NCI-H460 lung; HOP-92 NSCLC; NCI-H522 lung; A549/ATCC NSCLC; 786-0 renal; COLO 205 colon; DU-145 prostate; K-562 leukemia; MALME-3M melanoma; MDA-MB-231 breast; RXF 393 renal; SF-268 CNS; SF-295 CNS; SF-539 CNS; UACC-257 melanoma; M14 melanoma.
Holding throughout (experiment): NCI-60 one-dose screen, 48 h (100 = growth as untreated, 0 = no growth, -100 = all killed)
Holding throughout (conditions): 10 µM unless noted

Molecules are shown by their SMILES. This is part of a sample that, as a whole, favours compounds with a hit. Of some 83,000 tested, about 20% had one in any assay.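 In brief: 96-well plates, 48 h treatment, single concentration, percent growth endpoint.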 Unmarked numbers belong to inactive results. Calls of active or inactive are those of the source. The calls were made as follows: active = growth percent below 10; inactive = the rest.

`Oc1ccc(C(c2ccc(O)cc2)c2ccc(Cl)cn2)cc1`: the growth in the assay on NCI-H23 lung is -4.57% (active); in the assay on NCI-H226 lung, -31% (active); in the assay on NCI-H322M lung it was -18.9% (active); in the assay with HOP-62 NSCLC, 61.9%; with NCI-H460 lung, 103%; with HOP-92 NSCLC it was -8.51% (active). Further, the growth in the assay on NCI-H522 lung is 57.6%; in the assay with A549/ATCC NSCLC it was 52.1%; in the assay with 786-0 renal, 86.8%; in the assay on COLO 205 colon, 4.91% (active); in the assay with DU-145 prostate, 56.7%; with K-562 leukemia, 71.8%. The growth in the assay on MALME-3M melanoma was 107%; in the assay with MDA-MB-231 breast, 77.1%; in the assay on RXF 393 renal, -57% (active); in the assay on SF-268 CNS, 92.4%; in the assay on SF-295 CNS, 30.9%; with SF-539 CNS, 83.4%. Besides, the growth was 95.5% with UACC-257 melanoma and 85.5% with M14 melanoma.
On to `CC(C)(C)n1cc(-c2ccnc(NCCNS(=O)(=O)c3ccc(Br)cc3)c2)c(-c2cccc(O)c2)n1`, for which the growth in the assay on NCI-H23 lung was 35.2%; in the assay with NCI-H226 lung it was 45.4%; in the assay on NCI-H322M lung, 62.7%; with HOP-62 NSCLC, 61.1%; with NCI-H460 lung, 1.07% (active); with HOP-92 NSCLC it was 18.5%. Also, the growth was 16.7% in the assay on NCI-H522 lung; 28.9% with A549/ATCC NSCLC; 21.2% with 786-0 renal; -74.9% (active) with COLO 205 colon; 49.8% with DU-145 prostate; 6.18% (active) in the assay with K-562 leukemia. In addition, the growth in the assay on MALME-3M melanoma is 20.1%; in the assay with MDA-MB-231 breast it was 38.2%; with RXF 393 renal, 26.3%; with SF-268 CNS, 33.1%; in the assay with SF-295 CNS, 31.8%; in the assay with SF-539 CNS, 46.5%. For the same molecule, the growth in the assay with UACC-257 melanoma is 36%; in the assay with M14 melanoma it was 21.9%.
`CO[C@H]1/C=C/O[C@@]2(C)Oc3c(C)c(O)c4c(O)c(c5c(nc6cc(C)ccn65)c4c3C2=O)NC(=O)/C(C)=C\C=C\[C@H](C)[C@H](O)[C@@H](C)C(O)[C@@H](C)[C@H](OC(C)=O)[C@@H]1C` (stereo not given in full): the growth in the assay on NCI-H23 lung is 99.6%; in the assay on NCI-H226 lung, 96.1%; in the assay on NCI-H322M lung, 97.4%; in the assay on HOP-62 NSCLC it was 3.22% (active); in the assay with NCI-H460 lung, 114%; in the assay with HOP-92 NSCLC it was 98.7%. Also, the growth with NCI-H522 lung was 91.1%; in the assay with A549/ATCC NSCLC, 104%; in the assay on 786-0 renal, 95.3%; in the assay with COLO 205 colon, 0.546% (active); with DU-145 prostate, 114%; with K-562 leukemia, 95.3%. Further, the growth in the assay with MALME-3M melanoma is 93.4%; with MDA-MB-231 breast it was 104%; with RXF 393 renal, 111%; in the assay with SF-268 CNS, 102%; with SF-295 CNS, 102%; in the assay on SF-539 CNS, 105%. Also, the growth was 106% with UACC-257 melanoma and 94.4% in the assay on M14 melanoma.
Turning to `Cn1ccnc1C(=O)/C=C/c1ccc(C(=O)Nc2c(F)c(F)c(F)c(F)c2F)cc1`, the growth was -28.5% (active) in the assay with NCI-H23 lung; 13% in the assay on NCI-H226 lung; 6.92% (active) with NCI-H322M lung; 1.97% (active) in the assay on HOP-62 NSCLC; -41% (active) with NCI-H460 lung; 49.7% with HOP-92 NSCLC. Besides, the growth with NCI-H522 lung was 4.29% (active); in the assay on A549/ATCC NSCLC, 6.57% (active); with 786-0 renal it was -34.6% (active); in the assay on COLO 205 colon, -24.2% (active); in the assay with DU-145 prostate it was 12.3%; with K-562 leukemia, 1.03% (active). Further, the growth in the assay with MALME-3M melanoma is 80.9%; in the assay on MDA-MB-231 breast it was 7.97% (active); in the assay on RXF 393 renal, -52% (active); in the assay on SF-268 CNS, 3.53% (active); in the assay with SF-295 CNS, 18.2%; in the assay on SF-539 CNS, -69.9% (active). The results for the growth with UACC-257 melanoma and with M14 melanoma were 73.7% and 19.2%, respectively.
Regarding `CC1(C)C2=C(C(=O)N1Cc1ccccc1)C(c1ccco1)N(C(=O)C1CCC1)CCN2` (stereo not given), the growth in the assay on NCI-H23 lung was 95.8%; in the assay with NCI-H226 lung, 116%; with NCI-H322M lung, 107%; in the assay on HOP-62 NSCLC it was 103%; in the assay with NCI-H460 lung, 106%; with HOP-92 NSCLC it was 115%. Also, the growth in the assay on NCI-H522 lung is 93.8%; in the assay with A549/ATCC NSCLC, 75.8%; with 786-0 renal, 99.5%; in the assay with COLO 205 colon, 112%; in the assay on DU-145 prostate, 110%; with K-562 leukemia, 110%. The growth in the assay on MALME-3M melanoma is 105%; in the assay on MDA-MB-231 breast, 95.5%; with RXF 393 renal, 136%; in the assay on SF-268 CNS, 96.5%; in the assay with SF-295 CNS it was 108%; in the assay on SF-539 CNS it was 101%. Moreover, the growth with UACC-257 melanoma was 95.6%; in the assay on M14 melanoma, 103%.
In the case of `Cc1nc2c(c(-c3ccccc3)n1)Cc1c(ccc3ccccc13)O2`, the growth in the assay with NCI-H23 lung was 97.8%; in the assay with NCI-H226 lung, 82.2%; in the assay with NCI-H322M lung, 148%; with HOP-62 NSCLC, 90.9%; in the assay on NCI-H460 lung, 98.1%; in the assay with HOP-92 NSCLC, 81.9%. Also, the growth was 100% with NCI-H522 lung; 96% with A549/ATCC NSCLC; 98.7% in the assay on 786-0 renal; 100% in the assay with COLO 205 colon; 115% in the assay on DU-145 prostate; 132% with K-562 leukemia. The growth was 126% in the assay with MALME-3M melanoma; 83% with MDA-MB-231 breast; 105% with RXF 393 renal; 94.8% with SF-268 CNS; 112% in the assay with SF-295 CNS; 96.7% with SF-539 CNS. Further, the figures for the growth with UACC-257 melanoma and in the assay with M14 melanoma were 113% and 104%, respectively.
As for `C/C(=C(\c1ccc(OCCCN(C)C)cc1)c1ccc(OC(=O)Cc2ccccc2)cc1)c1ccc(Cl)cc1`, the growth in the assay on NCI-H23 lung is 84.6%; with NCI-H226 lung, 100%; with NCI-H322M lung, 86.8%; in the assay with HOP-62 NSCLC, 78.9%; with NCI-H460 lung, 40.8%; in the assay with HOP-92 NSCLC it was 51.8%. The growth in the assay with NCI-H522 lung is 67.2%; in the assay on A549/ATCC NSCLC, 63.3%; in the assay on 786-0 renal it was 68.3%; with COLO 205 colon, 50.6%; in the assay with DU-145 prostate, 80.7%; in the assay with K-562 leukemia it was 0.63% (active). Also, the growth in the assay with MALME-3M melanoma was 87.6%; in the assay with MDA-MB-231 breast it was 68.4%; with RXF 393 renal it was 69.7%; in the assay with SF-268 CNS it was 77.4%; with SF-295 CNS it was 79.1%; with SF-539 CNS it was 82%. Further, the growth with UACC-257 melanoma was 91.5%; with M14 melanoma, 7.02% (active).
For `Cc1ccc2c(n1)C[C@H](C(C)(C)O)CC[C@H]2C`, the growth was 103% in the assay on NCI-H23 lung; 100% in the assay on NCI-H226 lung; 98.5% in the assay on NCI-H322M lung; 101% in the assay with HOP-62 NSCLC; 108% in the assay with NCI-H460 lung; 97.7% with HOP-92 NSCLC. For the same molecule, the growth with NCI-H522 lung is 94.3%; with A549/ATCC NSCLC, 94.4%; in the assay on 786-0 renal, 97.9%; in the assay on COLO 205 colon, 111%; with DU-145 prostate it was 107%; in the assay with K-562 leukemia it was 101%. Further, the growth in the assay with MALME-3M melanoma was 94.4%; in the assay with MDA-MB-231 breast, 97.1%; with RXF 393 renal, 114%; in the assay with SF-268 CNS, 101%; in the assay on SF-295 CNS it was 93.4%; with SF-539 CNS, 100%. The growth with UACC-257 melanoma and in the assay on M14 melanoma was 104% throughout.

The values above are taken from PubChem BioAssay (NCI).
